In the supplement of paper PMC10849652 one finds log2 fold change data, which are given here for seven targets.

Common to all, as to test: log2 fold change, soluble protein after heating vs DMSO (PISA); higher = thermal stabilisation; K562 cells, 10 uM, 30 min; active = over 0.2 and 3.5 SD of the protein, either way, in both replicates (recomputed)
Compound in test [1]: CC[C@@H]1C(=O)N(C)c2cnc(Nc3ccc(C(=O)NC4CCN(C)CC4)cc3OC)nc2N1C1CCCC1
The gist of the method: (§1)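 Quantification of soluble protein used TMTpro 16plex LC-MS/MS, with channel sums equalised. Samples were the supernatant after 21,000xg for 90 min of pooled aliquots from K562 cells (2×10^6 cells/mL) treated with 10 μM compound for 30 min, heated for 3 min over 48°C-58°C, and extracted in PBS with 0.5% NP-40 at 4°C. Values, from duplicates, describe thermal stability against control samples on a log2 fold-change scale.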

Compound in a further test: CC[C@@H]1C(=O)N(C)c2cnc(Nc3ccc(C(=O)N[C@H]4CC[C@H](N5CCN(CC6CC6)CC5)CC4)cc3OC)nc2N1C(C)C [volasertib]
The gist of the method: as §1

Compound in test [2]: CC[C@H](C)N1C=C(C2=C(C=C(C=C21)C3=CN=C(C=C3)N4CCNCC4)C(=O)NCC5=C(C=C(NC5=O)C)C)C
The procedure, abridged: as §1

Compound in another test: CC[C@H](C)[C@@H](C(=O)N[C@@H]([C@@H](C)O)C(=O)N[C@@H](CC(C)C)C(=O)[C@]1(CO1)C)NC(=O)[C@H]([C@@H](C)CC)N(C)C(=O)C [epoxomicin]
The gist of the method:
as §1

Compound in test [3]: CCn1c(C(=O)N(C2CC2)C2CC2)cc2c3c(ncn3C)c(Nc3cc(C)n(C)n3)nc21
The gist of the method: as §1

Compound in test [4]: CCn1cc(-c2ccnc3[nH]c(-c4cccc(CN(C)C)c4)cc23)c(-c2ccc(NC(=O)N(C)C)cc2)n1
The gist of the method: as §1

Compound in test [5]: CN(C)CC(=O)Nc1ccc2[nH]c(=O)c3ccccc3c2c1
The procedure, abridged:
as §1

Compound in another test: CN(CCOC1=CC=C(C=C1)C[C@H]2C(=O)NC(=O)S2)C3=CC=CC=N3 (racemic) [rosiglitazone]
The gist of the method:
as §1

Compound in test [6]: CN1C2=C(C3=C1C(=O)N(N=C3)CC4=CC(=CC=C4)N)SC(=C2)S(=O)C
The gist of the method:
as §1

Compound in test [7]: CN1CCC(CNc2ccc3ncc(-c4cccc(OC(F)(F)F)c4)n3n2)CC1
The procedure, abridged: as §1

Compound in another test: CN1CCN(CCOc2cc(OC3CCOCC3)c3c(Nc4c(Cl)ccc5c4OCO5)ncnc3c2)CC1 [saracatinib]
The gist of the method:
as §1

Compound in a further test: CN1CCN(c2nc(C3=C(c4c[nH]c5ccccc45)C(=O)NC3=O)c3ccccc3n2)CC1 [sotrastaurin]
The procedure, abridged: as §1

Compound in a further test: CN1CC[C@H](c2c(O)cc(O)c3c(=O)cc(-c4ccccc4Cl)oc23)[C@H](O)C1 [alvocidib]
The procedure, abridged: as §1

Compound in a further test: CN1CCc2c(c3ccccc3n2Cc2ccc(C(=O)NO)cc2)C1 [Tubastatin A]
The gist of the method:
as §1

Compound in test [8]: CNC(=O)C1=CC=CC=C1NC2=NC(=NC=C2Cl)NC3=C(C=C(C=C3)N4CCOCC4)OC
The gist of the method:
as §1

Compound in the next test: CNC(=O)c1ccc(Nc2ncc(C(F)(F)F)c(NCc3nccnc3N(C)S(C)(=O)=O)n2)cc1 [defactinib]
The procedure, abridged:
as §1

Compound in the next test: CNCc1ccc(-c2[nH]c3cc(F)cc4c3c2CCNC4=O)cc1 [rucaparib]
The procedure, abridged: as §1

Compound in test [9]: CNc1nc(-c2ccc3c(N)n[nH]c3c2)cc(N2C[C@@H](C(=O)NC3CCCCC3)CC[C@H]2C)n1
The gist of the method: as §1

Compound in the next test: COC(=O)N[C@@H](C)CNc1nccc(-c2cn(C(C)C)nc2-c2cc(Cl)cc(NS(C)(=O)=O)c2F)n1 [encorafenib]
The procedure, abridged: as §1

Compound in test [10]: COC(=O)[C@H](CCSC)NC(=O)C1=C(C=C(C=C1)NC[C@H](CS)N)C2=CC=CC=C2
The procedure, abridged: as §1

About 7,900 targets were measured; listed, in parts, are those with a hit and a random draw of the rest. About 0.6% of all pairs of compound and target were hits. Values without a mark were called inactive.

Chain of UniProt Q96AD5 (Q96AD5 whole entry, looked up): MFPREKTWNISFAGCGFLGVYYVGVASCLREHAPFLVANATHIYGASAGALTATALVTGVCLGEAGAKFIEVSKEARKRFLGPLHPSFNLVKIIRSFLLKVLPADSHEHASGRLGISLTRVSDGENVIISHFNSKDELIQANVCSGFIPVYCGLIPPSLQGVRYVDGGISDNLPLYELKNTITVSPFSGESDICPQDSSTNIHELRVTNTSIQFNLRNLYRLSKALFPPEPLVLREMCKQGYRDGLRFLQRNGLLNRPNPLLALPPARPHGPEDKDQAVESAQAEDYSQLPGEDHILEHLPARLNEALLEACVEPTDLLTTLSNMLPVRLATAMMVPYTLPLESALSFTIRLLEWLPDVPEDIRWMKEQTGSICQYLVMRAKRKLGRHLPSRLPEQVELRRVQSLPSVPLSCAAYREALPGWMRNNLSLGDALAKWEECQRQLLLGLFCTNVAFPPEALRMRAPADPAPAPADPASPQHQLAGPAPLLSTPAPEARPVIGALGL
Chain of UniProt Q9Y3E5 (Q9Y3E5 whole entry, looked up): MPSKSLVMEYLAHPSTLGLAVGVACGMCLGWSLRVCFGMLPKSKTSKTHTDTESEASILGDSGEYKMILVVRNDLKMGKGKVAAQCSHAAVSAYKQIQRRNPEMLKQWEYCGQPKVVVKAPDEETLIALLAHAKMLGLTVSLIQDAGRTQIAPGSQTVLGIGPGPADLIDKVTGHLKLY
Chain of UniProt Q08752 (Q08752 whole entry, looked up): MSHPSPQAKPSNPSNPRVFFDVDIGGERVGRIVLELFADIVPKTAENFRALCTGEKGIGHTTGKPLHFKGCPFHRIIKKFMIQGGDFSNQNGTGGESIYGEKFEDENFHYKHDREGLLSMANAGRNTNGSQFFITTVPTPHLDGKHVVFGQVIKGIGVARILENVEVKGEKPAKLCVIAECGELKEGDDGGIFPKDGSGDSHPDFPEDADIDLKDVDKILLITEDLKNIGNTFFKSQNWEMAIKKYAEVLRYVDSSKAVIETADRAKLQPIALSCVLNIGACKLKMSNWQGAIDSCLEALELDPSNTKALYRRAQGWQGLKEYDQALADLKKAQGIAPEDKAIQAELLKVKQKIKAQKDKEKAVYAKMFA
Chain of UniProt O60925 (O60925 whole entry, looked up): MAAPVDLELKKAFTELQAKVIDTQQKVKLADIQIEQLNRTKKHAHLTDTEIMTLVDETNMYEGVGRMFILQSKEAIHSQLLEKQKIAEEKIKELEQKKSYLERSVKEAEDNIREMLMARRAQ
Chain of UniProt Q05209 (Q05209 whole entry, looked up): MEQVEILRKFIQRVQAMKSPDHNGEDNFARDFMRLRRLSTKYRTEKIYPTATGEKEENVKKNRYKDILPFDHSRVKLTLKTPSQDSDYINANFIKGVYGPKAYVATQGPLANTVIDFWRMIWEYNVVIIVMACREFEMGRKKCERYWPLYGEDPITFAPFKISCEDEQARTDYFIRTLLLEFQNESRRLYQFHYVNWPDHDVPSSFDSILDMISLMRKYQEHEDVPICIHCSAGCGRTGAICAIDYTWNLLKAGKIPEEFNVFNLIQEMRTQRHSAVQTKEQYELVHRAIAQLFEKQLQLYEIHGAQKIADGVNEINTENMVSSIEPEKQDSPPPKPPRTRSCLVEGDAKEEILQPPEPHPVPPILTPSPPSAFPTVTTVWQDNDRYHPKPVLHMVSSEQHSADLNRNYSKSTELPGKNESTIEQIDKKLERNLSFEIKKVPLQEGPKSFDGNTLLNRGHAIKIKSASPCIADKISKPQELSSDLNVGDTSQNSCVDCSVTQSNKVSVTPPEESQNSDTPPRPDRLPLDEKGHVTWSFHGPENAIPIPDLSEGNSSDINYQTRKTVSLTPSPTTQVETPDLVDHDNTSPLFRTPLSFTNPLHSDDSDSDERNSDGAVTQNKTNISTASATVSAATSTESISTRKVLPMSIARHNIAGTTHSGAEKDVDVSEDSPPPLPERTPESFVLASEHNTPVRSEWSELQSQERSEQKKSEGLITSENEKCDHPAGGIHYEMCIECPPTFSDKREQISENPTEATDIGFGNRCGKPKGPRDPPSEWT
Chain of UniProt O15305 (O15305 whole entry, looked up): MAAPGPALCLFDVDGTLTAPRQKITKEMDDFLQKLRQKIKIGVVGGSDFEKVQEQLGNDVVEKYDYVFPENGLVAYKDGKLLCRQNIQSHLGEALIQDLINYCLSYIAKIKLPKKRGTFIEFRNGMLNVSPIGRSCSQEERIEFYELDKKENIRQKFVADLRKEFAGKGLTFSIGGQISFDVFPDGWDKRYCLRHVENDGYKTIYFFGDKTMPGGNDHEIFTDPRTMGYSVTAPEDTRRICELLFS

Regarding PFDN1 (UniProt O60925), the log2 fold change was 0.044 in test [1]; -0.009 in the test with volasertib; -0.004 in test [2]; 0.183 with epoxomicin; 0.02 in test [3]; -0.019 in [4]. In addition, the log2 fold change is 0 in test [5]; 0.003 with rosiglitazone; -0.119 in [6]; 0.113 in test [7]; -0.074 in the test with saracatinib; -0.014 in the test with sotrastaurin. Also, the log2 fold change in the test with alvocidib is -0.035; with Tubastatin A it was 0.022; in test [8], -0.001; with defactinib, -0.066; with rucaparib, -0.095; in test [9], 0.093. Besides, the log2 fold change is 0.008 with encorafenib and -0.078 in [10].
For PTPN12 (UniProt Q05209), the log2 fold change in [1] was -0.119; in the test with volasertib, -0.465 (active); in [2] it was 0.063; in the test with epoxomicin, -0.012; in test [3], -0.077; in [4], 0.027. Besides, the log2 fold change in test [5] was 0.015; with rosiglitazone, 0.014; in [6] it was 0.079; in test [7], -0.043; in the test with saracatinib, 0.085; in the test with sotrastaurin, -0.148. The log2 fold change is 0.007 in the test with alvocidib; 0.064 in the test with Tubastatin A; 0.063 in [8]; 0.006 with defactinib; 0.047 with rucaparib; -0.04 in test [9]. Further, the results for the log2 fold change (in the test with encorafenib; in test [10]) were 0.076 and -0.088, respectively.
In the case of PTRH2 (UniProt Q9Y3E5), the log2 fold change in [1] is -0.004; in the test with volasertib, -0.09; in [2], 0.013; with epoxomicin it was -0.018; in test [3], -0.003; in test [4] it was -0.067. Also, the log2 fold change in test [5] was 0.057; with rosiglitazone, 0.001; in test [6] it was -0.042; in test [7], 0.018; in the test with saracatinib, -0.008; with sotrastaurin it was 0.027. Besides, the log2 fold change in the test with alvocidib was -0.09; with Tubastatin A it was -0.052; in test [8] it was 0.148; with defactinib it was -0.009; with rucaparib it was -0.002; in test [9], -0.051. Also, the log2 fold change with encorafenib is 0.017; in [10], 0.
On to POLR2I (UniProt P36954), for which the log2 fold change in [1] was 0.209; in the test with volasertib it was 0.232; in test [2], 0.055; with epoxomicin, 0.007; in test [3], 0.017; in test [4], -0.208. The log2 fold change was -0.107 in test [5]; -0.107 with rosiglitazone; -0.009 in test [6]; 0.202 in [7]; 0.134 in the test with saracatinib; 0.033 with sotrastaurin. In addition, the log2 fold change was 0.371 with alvocidib; -0.266 with Tubastatin A; 0.009 in test [8]; 0.141 with defactinib; 0.162 in the test with rucaparib; 0.02 in [9]. Further, the log2 fold change with encorafenib was 0.015; in [10] it was 0.023.
With PPID (UniProt Q08752), the log2 fold change is -0.076 in test [1]; -0.366 (active) with volasertib; 0.132 in test [2]; 0.026 in the test with epoxomicin; -0.046 in test [3]; -0.058 in test [4]. Besides, the log2 fold change was 0.087 in test [5]; 0.062 with rosiglitazone; -0.015 in [6]; -0.173 in test [7]; -0.137 with saracatinib; -0.178 with sotrastaurin. The log2 fold change is -0.069 with alvocidib; 0.051 with Tubastatin A; 0.044 in [8]; -0.101 with defactinib; 0.135 with rucaparib; 0.042 in test [9]. For the same target, the log2 fold change with encorafenib is 0.142; in test [10] it was -0.052.
For the target PMM2 (UniProt O15305), the log2 fold change in test [1] was -0.03; with volasertib it was -0.021; in [2], 0.026; in the test with epoxomicin, -0.021; in test [3], -0.003; in test [4] it was -0.002. Besides, the log2 fold change in test [5] is -0.049; with rosiglitazone, 0.037; in test [6], -0.076; in test [7], -0.049; in the test with saracatinib, -0.025; with sotrastaurin, 0.062. Besides, the log2 fold change with alvocidib is 0.006; with Tubastatin A, -0.031; in [8] it was -0.183; with defactinib, 0.022; in the test with rucaparib, 0.018; in test [9] it was -0.02. The log2 fold change is -0.006 with encorafenib and 0.058 in [10].
As to PNPLA2 (UniProt Q96AD5), the log2 fold change in test [1] is 0.11; in the test with volasertib, 0.126; in test [2] it was 0.015; with epoxomicin, -0.041; in test [3], 0.013; in [4] it was 0.156. For the same target, the log2 fold change was -0.044 in test [5]; -0.155 in the test with rosiglitazone; -0.025 in [6]; -0.068 in test [7]; 0.015 in the test with saracatinib; -0.028 with sotrastaurin. Besides, the log2 fold change in the test with alvocidib was -0.058; with Tubastatin A, -0.034; in [8], -0.039; in the test with defactinib, 0; with rucaparib it was -0.06; in [9], 0.154. For the same target, the log2 fold change with encorafenib was -0.012; in [10], -0.056.
